Measurements as given in PubChem BioAssay (NCATS).
Results filed as inconclusive are left out. The source made the active and inactive calls. Calls follow the shape of the dose curve; as a rule, active = well fitted inhibition curve with a large enough effect; inconclusive = small, poorly fitted or top-dose-only effect; inactive = flat fitted curve, though single readings scatter.

Experiments:
Test in all cases: qHTS profiling for inhibitors of Plasmodium falciparum proliferation (AID 504749); also: nearly all actives have a fitted effect of over 60% in size
Conditions in all cases: P. falciparum in erythrocytes, SYBR Green DNA, 72 h; series mostly up to 28.7 µM
[1] = system: FAB9
Procedure, shortened: (§1)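 Parasite proliferation within erythrocytes, 72 h exposure. Endpoint: SYBR Green I fluorescence after overnight lysis at room temperature. Controls: 0.29 uM artemisinin, DMSO.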

[2] = system: GB4
Procedure, shortened: as §1

[3] = system: HB3
Procedure, shortened: as §1

[4] = system: ICS
Procedure, shortened: as §1

[5] = system: JCK
Procedure, shortened: as §1

[6] = system: P94_40
Procedure, shortened: as §1

[7] = system: PAD
Procedure, shortened: as §1

[8] = system: PC15
Procedure, shortened: as §1

[9] = system: N140
Procedure, shortened: as §1

[10] = system: P93_24
Procedure, shortened: as §1

Measured: Potency
Potency is read from the fitted curve at half-maximal effect.

CCC1C(C)=NN=C(c2ccc(OC)c(OC)c2)c2cc(OC)c(OC)cc21 (stereo unspecified)
active: [4] 8.91 µM
not listed: [9] | [10]
inactive: all other assays above

Clc1ccc(Cl)cc1
inactive: all assays above

CC(=O)OC1CN2CCC1CC2 (stereo unspecified)
inactive: all assays above

O=C1CCCCC1CN1CCCCC1 (stereo unspecified)
inactive: all assays above

CCC1(c2ccccc2)C(=O)NC(=O)N(C(=O)c2ccccc2)C1=O (stereo unspecified)
inactive: all assays above

Oc1cccc[c]1[Hg][Cl]
active: [1] 10 µM | [2] 4.26 µM | [3] 10 µM | [4] 5.01 µM | [5] 12.6 µM | [9] 5.01 µM | [10] 6.31 µM | [6] 5.01 µM | [7] 5.62 µM | [8] 10 µM

O=[N+]([O-])c1ccccc1
inactive: all assays above

CC(C)CCON=O
inactive: all assays above

CN1c2ccccc2C(NCCCCCCC(=O)O)c2ccc(Cl)cc2S1(=O)=O (stereo unspecified)
inactive: all assays above

CCC1(C)CC(=O)NC(=O)C1
inactive: all assays above

[O]=[Cd]
inactive: all assays above

C[N+]1(C)CCCCC1COC(=O)C(O)(c1ccccc1)c1ccccc1 (stereo unspecified)
not listed: [6] | [10]
inactive: all other assays above

ClCC1CO1 (stereo unspecified)
inactive: all assays above

CNC1(c2ccccc2Cl)CCCCC1=O (stereo unspecified)
active: [2] 12 µM
not listed: [7]
inactive: all other assays above

CCCCNCC(O)c1ccc(O)cc1 (stereo unspecified)
active: [5] 1.12 µM
inactive: all other assays above

C[CH2][Hg][S]c1ccccc1C(=O)O
active: [1] 5.62 µM | [2] 1.69 µM | [3] 2.24 µM | [4] 1.26 µM | [5] 10 µM | [9] 2.24 µM | [10] 2.82 µM | [6] 3.16 µM | [7] 2.82 µM | [8] 4.47 µM

O=C(OCCN1CCCCC1)C(O)(c1ccccc1)c1ccccc1
inactive: all assays above

O=CC=O
inactive: all assays above

CCC1(c2ccccc2)C(=O)NC(=O)NC1=O
inactive: all assays above

c1csc(C2(N3CCCCC3)CCCCC2)c1
inactive: all assays above

COC([CH2][Hg])CNC(=O)c1ccccc1OCC(=O)O (stereo unspecified)
inactive: all assays above

O=C1C2CC=CCC2C(=O)N1SC(Cl)(Cl)Cl (stereo unspecified)
inactive: all assays above

O=C(NC(=O)c1c(F)cccc1F)Nc1ccc(Cl)c(Oc2ncc(C(F)(F)F)cc2Cl)c1
inactive: all assays above

O=C1CN(O)C(c2ccccc2)=c2cc(Cl)ccc2=N1
inactive: all assays above

CC[N+](C)(CC)CCOC(=O)C(O)(c1ccccc1)c1ccccc1
inactive: all assays above

C[C@]12CCC(=O)C[C@@H]1CC[C@@H]1[C@@H]2CC[C@]2(C)[C@@H](O)CC[C@@H]12
inactive: all assays above

O=[N+]([O-])c1cc(I)c(O)c(I)c1
inactive: all assays above

O=C(NCNC(=O)NC1C(=O)NC(=O)N1CO)NC1C(=O)NC(=O)N1CO (stereo unspecified)
inactive: all assays above

[O]=[Cr](=[O])([OH])[O][Cr](=[O])(=[O])[OH]
inactive: all assays above

C[N+]1(C)C2CCC1CC(OC(=O)c1c[nH]c3ccccc13)C2 (stereo unspecified)
inactive: all assays above

c1ccc2cc(CC3=NCCN3)ccc2c1
not listed: [2]
inactive: all other assays above

CCC1(c2ccccc2)C(=O)NC(=O)N(C)C1=O (stereo unspecified)
active: [3] 11.2 µM | [4] 3.98 µM
inactive: [1] | [5] | [6]

CCCCCCCCOC(=O)c1ccccc1C(=O)OCCCCCCCC
not listed: [4] | [10]
inactive: all other assays above

CCC(=O)O[C@@](Cc1ccccc1)(c1ccccc1)[C@@H](C)CN(C)C
inactive: [1] | [3] | [5] | [6] | [7]

O=c1[nH]cc(N(CCCl)CCCl)c(=O)[nH]1
not listed: [4]
inactive: all other assays above

CNC(=O)Oc1ccccc1C(=O)Nc1ccccc1
inactive: [1] | [3] | [8]
active: [2] 15.1 µM | [4] 12.6 µM

COc1ccc2c(c1OC)C(=O)OC2C1c2cc3c(cc2CCN1C)OCO3 (stereo unspecified)
not listed: [2]
inactive: all other assays above

c1cc2c(c(NC3=NCCN3)c1)CCCC2
not listed: [2] | [4] | [8]
inactive: all other assays above

Oc1cc(Cl)c(Cl)cc1Cl
not listed: [2] | [4]
inactive: all other assays above

Cc1sc2ccccc2c1CC1=NCCN1
not listed: [2] | [8]
inactive: all other assays above

C[C@H]1CCC[C@H](O)CCCCCc2cc(O)cc(O)c2C(=O)O1
inactive: [1] | [3] | [5] | [10] | [7] | [8]

CC(=O)O[C@H]1CC[C@H]2[C@@H]3CCC4=CC(=O)CCC4=C3C=C[C@]12C
not listed: [2] | [6]
inactive: all other assays above

CCCCCl
not listed: [5]
inactive: all other assays above

CN1[C@@H]2CC[C@H]1CC(OC1c3ccccc3CCc3ccccc31)C2 (stereo partly specified)
active: [10] 3.98 µM
inactive: [1] | [3] | [5] | [8]

O=c1c2ccccc2[se]n1-c1ccccc1
inactive: [1] | [3] | [5]

O=C1CN=C(c2ccccc2)c2cc(Cl)ccc2N1CC1CC1
not listed: [4]
inactive: all other assays above

CCCC(=O)OC(C(Cl)(Cl)Cl)P(=O)(OC)OC (stereo unspecified)
inactive: [1] | [2] | [3] | [5] | [9] | [7]

CN1CCCC(=C(c2cccs2)c2cccs2)C1
inactive: [1] | [3] | [5] | [8]
active: [2] 8.49 µM

CCNC(C)Cc1cccc(C(F)(F)F)c1 (stereo unspecified)
not listed: [2]
inactive: all other assays above

O=S(=O)(O)c1cc(O)ccc1O
not listed: [2]
inactive: all other assays above

CC(C)Nc1ccc(Nc2ccccc2)cc1
active: [1] 10 µM | [2] 5.36 µM | [4] 7.08 µM | [9] 7.94 µM | [10] 7.94 µM | [6] 8.91 µM | [7] 10 µM

CCCN1CCCC2Cc3[nH]ncc3CC21 (stereo unspecified)
not listed: [2]
inactive: all other assays above

C=CCN=C=S
not listed: [2]
inactive: all other assays above

COCC(C)N(C(=O)CCl)c1c(C)csc1C (stereo unspecified)
not listed: [4]
inactive: all other assays above
